Bioassay records deposited in PubChem BioAssay by National Center for Advancing Translational Sciences (NCATS).
In the library only some 19% were active in any assay of this set; here they are far more common.
TDP1 cell CPT: DT40-hTDP1 cell growth loss with CPT; chicken DT40 Tdp1-/-;hTDP1 cells + 20 nM CPT, ATP luminescence, 48 h; Potency, µM (titrated, usually from 46.2 µM), actives largely listed as inhibitors; 420,000 tested, 12% active; further: nearly all actives have a fitted effect of over 55% in size
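Chicken DT40 Tdp1-/- cells complemented with human TDP1, 400 cells/well, exposed to compounds plus 20 nM camptothecin for at least 48 h at 37 C; viability read as ATP content by CellTiter-Glo luminescence.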
IL1B secr inh: blocks inflammasome-driven IL-1 beta release; THP-1 LPS/ATP IL-1B secretion, AlphaLISA, 16 h; stronger effect = lower value; activity change, % at 57.5 µM; 360,000 tested, 4.7% active; AID 743279; in the data active means activity change below about -50%; inconclusive means mostly about -30% to -49%
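THP-1 cells pretreated 1 hr with compounds (up to 57.5 uM final), then stimulated with LPS (250 ng/mL final) plus ATP (1.25 mM final); secreted IL-1B measured by AlphaLISA after 16 hr, decreased signal indicating inhibition.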
HT1080NT lethal: kills 2HG-producing HT-1080-NT fibrosarcoma cells | HT-1080-NT fibrosarcoma viability, CellTiter-Glo ATP luminescence, 48 h | 360,000 tested, 1.6% active | Potency, µM (top dose mostly 46.1 µM), actives largely listed as cytotoxic;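 further: NT is the 2HG producing partner of a matched IDH1 knockdown line; nearly all actives have a fitted effect of over 55% in size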
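Fibrosarcoma NT cells, 750 per well in 5% FBS RPMI, were exposed to compound for 48 hours. Viability: CellTiter-Glo luminescence.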
TDP1 cell noCPT: qHTS for Inhibitors of human tyrosyl-DNA phosphodiesterase 1 (TDP1): qHTS in cells in absence of CPT; DT40 Tdp1-/- hTDP1 cells, no CPT, ATP luminescence, 48 h; Potency, µM (doses to about 46.2 µM), usual class: inhibitors; 420,000 tested, 15% active; AID 686978, 2013; further: nearly all actives have a fitted effect of over 55% in size
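Chicken DT40 Tdp1-/- cells complemented with human TDP1, screened without camptothecin (DMSO vehicle only), 400 cells/well. Compounds pin-transferred, cells incubated at 37 °C for at least 48 hr. Growth read as ATP-dependent luminescence (CellTiter-Glo, 30 min at RT).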
HT1080 IDH1KD tx: HT-1080 IDH1 knockdown cell toxicity (counter line); HT-1080 IDH1 knockdown viability, ATP luminescence, 48 h; 360,000 tested, 2% active; AID 686971; Potency, µM (top dose mostly 46.1 µM), hits mostly cytotoxic
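Knockdown cells (IDH1KD HT-1080) received compounds 2 h after plating at 750 cells/well and were kept 48 h at 37 °C in 5% FBS RPMI. A CellTiter-Glo luminescence read gave % activity for curve fitting.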
Large screens that a line does not name were inactive; ! = not confirmed by another sample. Unless noted, the call rests on the fitted dose curve; in most records, active means well fitted curve in the direction sought with a large enough effect; inconclusive means small, poorly fitted or top-dose-only effect, or another doubt; inactive means no such curve, though single readings can be large; an effect the other way counts as inactive or inconclusive.

COc1ccc2[nH]c(=O)c(CN(C)C(=O)c3ccncc3)cc2c1	none
CC(C)CCOc1cccc(OCC(=O)Nc2ccncc2)c1	TDP1 cell CPT inconclusive, HT1080NT lethal inconclusive, TDP1 cell noCPT 13µM, HT1080 IDH1KD tx inconclusive
O=C1NN=C(c2ccccc2)CC1c1ccc(Cl)cc1Cl (stereo not drawn)	TDP1 cell CPT inconclusive, IL1B secr inh inconclusive, TDP1 cell noCPT inconclusive
Cc1cccc(C)c1OCc1cc(C(=O)N2CCN(Cc3nccn3C)CC2)no1	none
CNC(=S)NNC(=O)Cc1ccc(OC)c(OC)c1	none
COC(=O)c1cc(=O)nc(NN=C2CCCCC2)s1	none
O=C(c1ccc(F)cc1)C1CCN(C(=O)c2ccc(Cl)cc2)CC1	TDP1 cell CPT inconclusive, TDP1 cell noCPT 18µM
Cc1ccccc1NS(=O)(=O)c1cc(C(=O)NCCC2=CCCCC2)ccc1C	TDP1 cell CPT inconclusive, HT1080NT lethal inconclusive, TDP1 cell noCPT inconclusive
COc1ccc(NC(=O)c2c(NCc3sccc3C)sc3c2CCCCC3)c(OC)c1	TDP1 cell CPT 3.26µM, TDP1 cell noCPT 3.26µM (no result: IL1B secr inh, HT1080NT lethal, HT1080 IDH1KD tx)
CC1CN(C(=O)c2ccccc2OCc2ccc(Cl)cc2Cl)CC(C)O1 (stereo not drawn)	TDP1 cell CPT 16µM, TDP1 cell noCPT 3.7µM
Cc1ccc(-c2nnn(CC(=O)N3CCCCC3)n2)o1	none
CC(C)CCNC1=CC(=O)CC(c2ccccc2)C1 (stereo not drawn)	TDP1 cell CPT inconclusive, HT1080NT lethal inconclusive, TDP1 cell noCPT inconclusive, HT1080 IDH1KD tx inconclusive
C=CCn1c(C)cc(/C([O-])=C(/C(=S)Nc2ccc(OC(F)F)cc2)[n+]2ccc(N(C)C)cc2)c1C	TDP1 cell CPT 26µM, TDP1 cell noCPT 18µM
COc1ccccc1CN1CCOc2ccc(CN3CCC(Oc4cccnc4)CC3)cc2C1	TDP1 cell noCPT inconclusive (no result: IL1B secr inh, HT1080NT lethal, HT1080 IDH1KD tx)
CCOc1ccccc1NC(=O)c1cc(S(=O)(=O)N2CCOCC2)cn1C	none (no result: IL1B secr inh, HT1080NT lethal, HT1080 IDH1KD tx)
COc1cccc(NC(=O)CCc2nc(-c3cccs3)no2)c1	HT1080NT lethal 7.3µM, HT1080 IDH1KD tx inconclusive
CCN1CCN(Cc2ccc(NC(=O)c3cc(NC(=O)c4cncc(-c5ccc(C#N)cc5)c4)cc(OC)c3)cc2C(F)(F)F)CC1	TDP1 cell CPT 2.3µM, IL1B secr inh -59, HT1080NT lethal inconclusive, TDP1 cell noCPT 2.6µM, HT1080 IDH1KD tx inconclusive
CCOc1ccc2c(c1)c(=O)c(C(=O)c1ccccc1)cn2Cc1ccccc1	TDP1 cell CPT 20.6µM, TDP1 cell noCPT 14.6µM (no result: IL1B secr inh, HT1080NT lethal, HT1080 IDH1KD tx)
COc1ccc2[nH]cc(S(=O)(=O)c3ccc(F)cc3)c(=O)c2c1	TDP1 cell CPT inconclusive, TDP1 cell noCPT inconclusive
CCN1C(=O)[C@H]2[C@@H](c3ccc(C)cc3)N3C(=O)N(c4ccccc4)C(=O)[C@@]3(Cc3ccccc3)[C@H]2C1=O	none
CCOC(=O)c1c(C)nc2sc3c(=O)n(-c4ccc(C)cc4)cnc3c2c1-c1ccc(OC)cc1	none
O=C(COc1ccccc1)NCC(=O)Nc1ccncc1	none
Cc1cc(C(=O)C(=O)Nc2nnc(C(C)C)s2)c(C)n1-c1ccccc1	TDP1 cell CPT inconclusive (no result: IL1B secr inh, HT1080NT lethal, HT1080 IDH1KD tx)
CC(=O)c1cccc(NC(=O)CSc2ncc(C(=O)Nc3ccccc3)c(=O)n2C)c1	TDP1 cell CPT 7.3µM, TDP1 cell noCPT 7.3µM
CCOC(=O)[C@]12Cc3c(cc(OC)c(OC)c3OC)[C@H]1N(CCC(=O)OC)C(=O)c1cc(OC)ccc12	TDP1 cell CPT inconclusive, IL1B secr inh -116, HT1080NT lethal inconclusive, TDP1 cell noCPT 16µM, HT1080 IDH1KD tx inconclusive
COC(=O)[C@H]1C[C@H]2[C@@H]3CC[C@H]4C[C@@H](OC)CC[C@]4(C)[C@H]3CC[C@]2(C)[C@@]2(CCCO2)O1	TDP1 cell CPT inconclusive, TDP1 cell noCPT 16µM
COC(=O)C1=C(C(=O)OC)SC2(S1)C(C(=O)OC)=C(C(=O)OC)SC1=C2c2cc(C)ccc2NC1(C)C	TDP1 cell CPT 21µM, TDP1 cell noCPT 15µM
CCC(C)NC(=O)COc1ccccc1[N+](=O)[O-] (stereo not drawn)	none
CCOc1ccc(-n2c(SCC(=O)Nc3ccc(Br)cc3)nc3n[nH]c(C)c3c2=N)cc1	TDP1 cell CPT 13µM, HT1080NT lethal 15µM, TDP1 cell noCPT 7.3µM, HT1080 IDH1KD tx 16µM
CCCCCCCCN1C(=O)[C@H](CC(=O)NCc2ccc(C)o2)C[C@@]2(C(=O)OC)CCCCC=C12	TDP1 cell CPT inconclusive, IL1B secr inh -53.9, HT1080NT lethal inconclusive, TDP1 cell noCPT 20.6µM, HT1080 IDH1KD tx inconclusive
Cc1cccc(N(Cc2ccccc2)C(=O)c2ccc(C)c(S(=O)(=O)N3CCOCC3)c2)c1	TDP1 cell CPT 16µM, TDP1 cell noCPT 13µM
Cc1ccc(Cl)c(OCC(=O)NCC(c2cccs2)N2CCOCC2)c1 (stereo not drawn)	TDP1 cell CPT 26µM, IL1B secr inh inconclusive, TDP1 cell noCPT inconclusive
CC(C)Cc1cc(C(=O)N2CCCC(CO)(Cc3ccc(F)cc3)C2)no1 (stereo not drawn)	TDP1 cell CPT inconclusive, TDP1 cell noCPT inconclusive
N#Cc1ccccc1Cn1c(=O)n(-c2cccc(C(F)(F)F)c2)c(=O)c2sccc21	TDP1 cell CPT inconclusive (no result: IL1B secr inh, HT1080NT lethal, HT1080 IDH1KD tx)
Cc1cc(OCC(=O)Nc2ccncc2)ccc1[N+](=O)[O-]	TDP1 cell CPT inconclusive, TDP1 cell noCPT 21µM
CC(C)(C)N(Cc1ccccc1)C(=O)c1cc2ccccc2o1	TDP1 cell CPT inconclusive, TDP1 cell noCPT 12µM
CCOC(=O)c1c(NC(=O)C2COc3ccccc3O2)sc2c1CC(C)(C)NC2(C)C (stereo not drawn)	TDP1 cell CPT 13µM, IL1B secr inh inconclusive, HT1080NT lethal inconclusive, TDP1 cell noCPT 12µM, HT1080 IDH1KD tx 16µM
CN(C(=O)CSc1nc2ccc(NC(=O)c3ccco3)cc2s1)c1ccccc1	TDP1 cell CPT 18µM, TDP1 cell noCPT 23µM (no result: IL1B secr inh, HT1080NT lethal, HT1080 IDH1KD tx)
Cc1ccc(C(=O)NCC(c2cccs2)S(=O)(=O)c2cccs2)cc1 (stereo not drawn)	TDP1 cell CPT 21µM, TDP1 cell noCPT 9.2µM (no result: IL1B secr inh, HT1080NT lethal, HT1080 IDH1KD tx)
CC(=O)Nc1cccc(OCCCNS(=O)(=O)c2ccc(C#N)cc2)c1	TDP1 cell CPT inconclusive, TDP1 cell noCPT inconclusive
O=C(c1ccc(CS(=O)(=O)c2ccc(Br)cc2)o1)N1CCN(c2ccccn2)CC1	TDP1 cell noCPT inconclusive
Cc1ccc(NC(=O)C(NS(=O)(=O)c2ccc3c(c2)CCC(=O)N3)c2ccccc2)cc1C (stereo not drawn)	TDP1 cell CPT inconclusive, TDP1 cell noCPT 13µM (no result: IL1B secr inh, HT1080NT lethal, HT1080 IDH1KD tx)
COc1cc(NC(=O)c2cc(C)nc3ccccc23)cc(OC)c1OC	none
COc1ccc(C(=O)Nc2ccc(S(=O)(=O)N3CCOCC3)cc2)cc1	none
O=C(NC1(C(=O)NC2CCCCC2)CCCCC1)c1ccccn1	none
Cc1cccc2c1-c1sc(C(=O)N(C)c3cccc(Cl)c3)cc1CO2	TDP1 cell CPT 16µM, TDP1 cell noCPT inconclusive (no result: IL1B secr inh, HT1080NT lethal, HT1080 IDH1KD tx)
